According to PubChem BioAssay (NCI):
About 83,000 compounds went through this panel and 20% of them were active in at least one assay; those are over-represented in the sample as a whole.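 Interpretation: 100, growth as untreated; towards 0, rising growth inhibition; 0, no net growth; 0 to -100, cell death. Compounds scoring below 10 were considered active.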 Activity calls are given as the source filed them.

How the values were obtained:
Experiment in all cases: NCI-60 one-dose screen, 48 h (100 = growth as untreated, 0 = no growth, -100 = all killed)
Conditions in all cases: 10 µM unless noted
RPMI-8226 leukemia = test system: RPMI-8226 leukemia
OVCAR-5 ovarian = test system: OVCAR-5 ovarian
OVCAR-4 ovarian = test system: OVCAR-4 ovarian
SK-OV-3 ovarian = test system: SK-OV-3 ovarian
IGROV1 ovarian = test system: IGROV1 ovarian
OVCAR-3 ovarian = test system: OVCAR-3 ovarian
HS 578T breast = test system: HS 578T breast
NCI/ADR-RES ovarian = test system: NCI/ADR-RES ovarian
BT-549 breast = test system: BT-549 breast
MDA-MB-435 melanoma = test system: MDA-MB-435 melanoma
SW-620 colon = test system: SW-620 colon
MCF7 breast = test system: MCF7 breast
HCT-116 colon = test system: HCT-116 colon
HCC-2998 colon = test system: HCC-2998 colon
KM12 colon = test system: KM12 colon
T-47D breast = test system: T-47D breast
OVCAR-8 ovarian = test system: OVCAR-8 ovarian

Measured: growth

CNC(=S)NNC(=O)C1CC1
inactive: RPMI-8226 leukemia 98.9% | OVCAR-5 ovarian 107% | OVCAR-4 ovarian 113% | SK-OV-3 ovarian 105% | IGROV1 ovarian 118% | OVCAR-3 ovarian 116% | HS 578T breast 112% | NCI/ADR-RES ovarian 110% | BT-549 breast 92.1% | MDA-MB-435 melanoma 114% | SW-620 colon 112% | MCF7 breast 96.9% | HCT-116 colon 101% | HCC-2998 colon 110% | KM12 colon 109%

Cc1ccc(CSC(=N)N)cc1C
inactive: RPMI-8226 leukemia 78.7% | OVCAR-5 ovarian 114% | OVCAR-4 ovarian 101% | SK-OV-3 ovarian 111% | IGROV1 ovarian 106% | OVCAR-3 ovarian 116% | HS 578T breast 103% | NCI/ADR-RES ovarian 98.8% | T-47D breast 108% | BT-549 breast 98.1% | MDA-MB-435 melanoma 112% | SW-620 colon 102% | MCF7 breast 101% | HCT-116 colon 105% | HCC-2998 colon 100% | KM12 colon 107%

Cc1ccc(C(=O)C2=Cc3cc4ccccc4n3Cc3cnnn32)cc1
inactive: RPMI-8226 leukemia 99.9% | OVCAR-5 ovarian 96.2% | OVCAR-4 ovarian 104% | SK-OV-3 ovarian 99.6% | IGROV1 ovarian 104% | OVCAR-3 ovarian 109% | HS 578T breast 94% | NCI/ADR-RES ovarian 108% | T-47D breast 77.8% | BT-549 breast 89.4% | MDA-MB-435 melanoma 71.7% | SW-620 colon 105% | MCF7 breast 90.9% | HCT-116 colon 94.1% | HCC-2998 colon 98.7% | KM12 colon 83.4%

COC(=O)C(Sc1ccc(Cl)cc1)C1SC(=S)N(Cc2ccccc2)C1=O (centres undefined)
inactive: RPMI-8226 leukemia 84.6% | OVCAR-8 ovarian 101% | OVCAR-5 ovarian 118% | SK-OV-3 ovarian 108% | OVCAR-3 ovarian 105% | HS 578T breast 106% | NCI/ADR-RES ovarian 102% | BT-549 breast 84.1% | MDA-MB-435 melanoma 90.4% | SW-620 colon 98.3% | MCF7 breast 77.2% | HCT-116 colon 89.7% | KM12 colon 99.6%

COc1ccc(-c2nc3sccn3c2/C=C/C(=O)c2cc(F)cc(F)c2)cc1
active: RPMI-8226 leukemia 6.15%
inactive: OVCAR-8 ovarian 80.7% | OVCAR-5 ovarian 102% | OVCAR-4 ovarian 66.2% | SK-OV-3 ovarian 75.3% | OVCAR-3 ovarian 54.7% | HS 578T breast 75.1% | NCI/ADR-RES ovarian 78% | T-47D breast 40.5% | BT-549 breast 127% | MDA-MB-435 melanoma 94.2% | SW-620 colon 53.9% | MCF7 breast 20.3% | HCT-116 colon 53.7% | HCC-2998 colon 51.3% | KM12 colon 84.3%

COP(=O)(OC)/C(=N\NS(=O)(=O)c1ccc(C)cc1)c1ccccc1
inactive: RPMI-8226 leukemia 109% | OVCAR-8 ovarian 106% | OVCAR-5 ovarian 91% | SK-OV-3 ovarian 91.7% | OVCAR-3 ovarian 103% | HS 578T breast 123% | NCI/ADR-RES ovarian 95.8% | T-47D breast 94.7% | BT-549 breast 125% | MDA-MB-435 melanoma 106% | SW-620 colon 105% | MCF7 breast 88.6% | HCT-116 colon 103% | HCC-2998 colon 102% | KM12 colon 103%

O=S(=O)(NCCNc1nccc(-c2c(-c3ccc(O)cc3)nc3sccn23)n1)c1cccc2ccccc12
inactive: RPMI-8226 leukemia 92.5% | OVCAR-5 ovarian 114% | OVCAR-4 ovarian 91.6% | SK-OV-3 ovarian 106% | IGROV1 ovarian 105% | OVCAR-3 ovarian 117% | HS 578T breast 110% | NCI/ADR-RES ovarian 102% | T-47D breast 94.4% | BT-549 breast 108% | MDA-MB-435 melanoma 106% | SW-620 colon 107% | MCF7 breast 96.8% | HCT-116 colon 108% | KM12 colon 109%

COc1cc(Nc2nc(N[C@H]3CCCC[C@@H]3N)nc3cc[nH]c(=O)c23)cc(OC)c1
active: IGROV1 ovarian 8.81% | BT-549 breast -27% | HCT-116 colon 7.88% | KM12 colon 7.39%
inactive: RPMI-8226 leukemia 25% | OVCAR-8 ovarian 14.5% | OVCAR-5 ovarian 22.2% | SK-OV-3 ovarian 24.1% | OVCAR-3 ovarian 70.4% | HS 578T breast 53.6% | NCI/ADR-RES ovarian 100% | T-47D breast 83.6% | MDA-MB-435 melanoma 33.4% | SW-620 colon 14.2%

Cc1c(C(N)=O)sc2c1c(=O)n(Cc1ccccc1)c1nnc(Nc3ccccc3)n21
inactive: RPMI-8226 leukemia 148% | OVCAR-8 ovarian 89.2% | OVCAR-5 ovarian 104% | OVCAR-4 ovarian 117% | SK-OV-3 ovarian 99.1% | IGROV1 ovarian 104% | OVCAR-3 ovarian 115% | NCI/ADR-RES ovarian 103% | T-47D breast 89% | BT-549 breast 123% | MDA-MB-435 melanoma 103% | SW-620 colon 108% | MCF7 breast 100% | HCT-116 colon 94.2% | HCC-2998 colon 110% | KM12 colon 93.6%

CC(C)C1=CC2=C(C=O)C[C@@H]3[C@](C)(CCC[C@@]3(C)C(=O)OCC#CCN3CCCC3)[C@H]2CC1
inactive: RPMI-8226 leukemia 33.8% | OVCAR-5 ovarian 88.1% | OVCAR-4 ovarian 78.1% | SK-OV-3 ovarian 81.8% | IGROV1 ovarian 75.4% | OVCAR-3 ovarian 88.7% | HS 578T breast 67.9% | NCI/ADR-RES ovarian 82.2% | T-47D breast 54.7% | BT-549 breast 63.9% | MDA-MB-435 melanoma 92.8% | SW-620 colon 88% | MCF7 breast 85.7% | HCT-116 colon 50.3% | HCC-2998 colon 93.9% | KM12 colon 75.1%

COc1cc(/C=C/C(=O)N2CCN(C(=O)/C=C/c3cc(OC)c(OC)c(OC)c3)CC2)cc(OC)c1OC
inactive: RPMI-8226 leukemia 98.6% | OVCAR-8 ovarian 96.4% | OVCAR-5 ovarian 111% | OVCAR-4 ovarian 103% | SK-OV-3 ovarian 116% | IGROV1 ovarian 111% | OVCAR-3 ovarian 117% | HS 578T breast 98.8% | NCI/ADR-RES ovarian 113% | BT-549 breast 88.1% | MDA-MB-435 melanoma 115% | SW-620 colon 105% | MCF7 breast 113% | HCT-116 colon 98.3% | KM12 colon 115%

CCCOC(=O)n1cccc1
inactive: RPMI-8226 leukemia 110% | OVCAR-4 ovarian 91.7% | SK-OV-3 ovarian 101% | OVCAR-3 ovarian 106% | HS 578T breast 105% | NCI/ADR-RES ovarian 102% | BT-549 breast 103% | MDA-MB-435 melanoma 110% | SW-620 colon 102% | MCF7 breast 95% | HCT-116 colon 103% | HCC-2998 colon 104% | KM12 colon 99.7%

OC(c1cc2cc(Br)ccc2c2cc(Br)ccc12)C1CCCCN1 (centres undefined)
inactive: BT-549 breast 69%
active: RPMI-8226 leukemia -38.9% | OVCAR-8 ovarian -69.4% | OVCAR-5 ovarian -76.5% | SK-OV-3 ovarian -55.4% | IGROV1 ovarian -67% | OVCAR-3 ovarian -91.9% | HS 578T breast -53.1% | NCI/ADR-RES ovarian -65.1% | T-47D breast -75.3% | MDA-MB-435 melanoma -78% | SW-620 colon -75% | MCF7 breast -88.2% | HCT-116 colon -72.7% | HCC-2998 colon -81.5% | KM12 colon -91.7%

CCN(CC)CCOC(=O)C(c1ccccc1)(c1ccccc1)C(C)C
inactive: RPMI-8226 leukemia 96% | OVCAR-8 ovarian 87% | OVCAR-5 ovarian 87.2% | OVCAR-4 ovarian 94.8% | SK-OV-3 ovarian 81.9% | IGROV1 ovarian 78.2% | OVCAR-3 ovarian 80.5% | NCI/ADR-RES ovarian 79.2% | T-47D breast 86% | MDA-MB-435 melanoma 90.8% | SW-620 colon 97.3% | HCT-116 colon 92.2% | HCC-2998 colon 96.9% | KM12 colon 90.7%

Cn1c(=O)c2[nH]c(C3CC=CCC3)nc2n(C)c1=O (centres undefined)
inactive: RPMI-8226 leukemia 101% | OVCAR-8 ovarian 106% | OVCAR-5 ovarian 94.7% | OVCAR-4 ovarian 111% | SK-OV-3 ovarian 99.1% | IGROV1 ovarian 111% | OVCAR-3 ovarian 105% | HS 578T breast 97.7% | NCI/ADR-RES ovarian 112% | BT-549 breast 108% | MDA-MB-435 melanoma 106% | MCF7 breast 102% | HCT-116 colon 106% | HCC-2998 colon 104% | KM12 colon 108%

Nc1nnc(-c2ccc3ccccc3c2O)o1
inactive: RPMI-8226 leukemia 90.8% | OVCAR-8 ovarian 97.6% | OVCAR-5 ovarian 102% | OVCAR-4 ovarian 81.2% | SK-OV-3 ovarian 105% | IGROV1 ovarian 86% | OVCAR-3 ovarian 99.2% | HS 578T breast 97.9% | NCI/ADR-RES ovarian 84.5% | BT-549 breast 103% | MDA-MB-435 melanoma 110% | SW-620 colon 84.9% | MCF7 breast 94% | HCT-116 colon 88.5% | KM12 colon 99.4%

C=C1C(=O)O[C@H]2[C@H]1CC/C(COC(=O)NCc1ccccc1OC)=C\CC[C@@]1(C)O[C@@H]21
inactive: RPMI-8226 leukemia 25.7% | OVCAR-8 ovarian 10.5% | OVCAR-5 ovarian 73% | OVCAR-4 ovarian 41.7% | SK-OV-3 ovarian 85.8% | HS 578T breast 40.1% | NCI/ADR-RES ovarian 86% | T-47D breast 31.5% | BT-549 breast 26.7% | MDA-MB-435 melanoma 44.4% | HCC-2998 colon 93.9% | KM12 colon 62.3%
active: OVCAR-3 ovarian -1.44% | HCT-116 colon -26.1%

COc1ccc(/C=C2/C(=O)NC(SCC(=O)N3CCN(c4cc5c(cc4F)c(=O)c(C(=O)O)cn5C4CC4)CC3)=NC2N)cc1OC (centres undefined)
inactive: OVCAR-5 ovarian 104% | OVCAR-4 ovarian 107% | SK-OV-3 ovarian 121% | IGROV1 ovarian 107% | OVCAR-3 ovarian 107% | HS 578T breast 105% | NCI/ADR-RES ovarian 104% | T-47D breast 110% | MDA-MB-435 melanoma 104% | SW-620 colon 105% | MCF7 breast 98% | HCT-116 colon 105% | HCC-2998 colon 99.7% | KM12 colon 106%

COc1ccc(-c2ccc(-c3ccc(C(=N)N)s3)s2)cc1Cl
active: RPMI-8226 leukemia -39.7% | OVCAR-8 ovarian -23.3% | IGROV1 ovarian 5.34% | OVCAR-3 ovarian -90.6% | T-47D breast 6.3% | MDA-MB-435 melanoma -81.4% | SW-620 colon -78.7% | MCF7 breast -66.2% | HCT-116 colon -95.8% | HCC-2998 colon 9.04% | KM12 colon -86.1%
inactive: OVCAR-5 ovarian 68.4% | OVCAR-4 ovarian 72.5% | HS 578T breast 87% | NCI/ADR-RES ovarian 27.8% | BT-549 breast 94.9%
